Several values for one entry are separate records, joined by “and”; a condition that tells them apart may be missing. Equal entries are not always repeated. Among all 5,500 compounds or so, about 2,000 (36%) were called active. Another 18% or so got no clear call; they are omitted. Cut-off read from the data, not from the text of the source: active = normalized growth mostly below about 0.91 (no sharp cut-off); inconclusive = no clear call, values can overlap the other calls; inactive = mostly above about 0.92. This is one part of the list.
Experiment: chemical genetic growth profiling, strain panel (AID 1159580);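 note: tested at 20 µM; growth read once vehicle control cultures reached saturation at 30 °C; 1 = growth at the plate median or of vehicle wells; lower values mean less growth of the strain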
Settings: S. cerevisiae deletion strains, growth OD

Measured: normalized growth

CCOC([O-])=Nc1c[n+](N2CCOCC2)no1
inactive: locus YAL013W, strain DEP1, hits give low values 1.01 | locus YAL021C, strain ccr4, hits give low values 0.994 | locus YAL026C, strain drs2, hits give low values 0.999 | locus YAL030W, strain snc1, hits give low values 0.991 | locus YBL061C, strain skt5, hits give low values 0.997 | locus YBR009C, strain hhf1, hits give low values 0.997 | locus YBR021W, strain FUR4, hits give low values 1.03 | locus YBR023C, strain chs3, hits give low values 0.986 | locus YBR171W, strain sec66, hits give low values 1 | locus YBR229C, strain ROT2, hits give low values 1.01 | locus YBR231C, strain swc5, hits give low values 0.997 | locus YBR279W, strain paf1, hits give low values 1.01 | locus YCL011C, strain gbp2, hits give low values 0.996 | locus YCL016C, strain dcc1, hits give low values 0.978 | locus YCL029C, strain bik1, hits give low values 0.991 | locus YCL061C, strain MRC1, hits give low values 0.998 | locus YCL069W, strain vba3, hits give low values 0.996 | locus YCR088W, strain abp1, hits give low values 0.999 | locus YDL005C, strain med2, hits give low values 0.993 | locus YDL035C, strain GPR1, hits give low values 1.03 | locus YDL040C, strain nat1, hits give low values 1 | locus YDL074C, strain BRE1, hits give low values 1.04 | locus YDL101C, strain DUN1, hits give low values 1.02 | locus YDL134C, strain PPH21, hits give low values 1.01 | locus YDL185W, strain tfp1, hits give low values 0.984 | locus YDL192W, strain arf1, hits give low values 0.998 | locus YDR001C, strain nth1, hits give low values 0.993 | locus YDR069C, strain doa4, hits give low values 1 | locus YDR101C, strain arx1, hits give low values 0.972 | locus YDR137W, strain rgp1, hits give low values 1.01 | locus YDR150W, strain NUM1, hits give low values 1.02 | locus YDR159W, strain sac3, hits give low values 0.993 | locus YDR162C, strain NBP2, hits give low values 1.01 | locus YDR195W, strain ref2 1 | locus YDR297W, strain sur2, hits give low values 1 | locus YDR318W, strain mcm21, hits give low values 0.99 | locus YDR334W, strain swr1, hits give low values 0.984 | locus YDR335W, strain msn5, hits give low values 0.991 | locus YDR388W, hits give low values 0.997 | locus YDR392W, strain spt3, hits give low values 0.927 | locus YDR502C, strain sam2, hits give low values 0.988 | locus YEL003W, strain gim4, hits give low values 1 | locus YEL037C, strain rad23, hits give low values 0.993 | locus YEL061C, strain CIN8 (second series), hits give low values 1 | locus YEL061C, strain CIN8, hits give low values 1.01 | locus YER015W, strain faa2, hits give low values 0.979 | locus YER016W, strain bim1, hits give low values 1.01 | locus YER110C, hits give low values 0.984 | locus YER111C, strain swi4, hits give low values 0.979 | locus YER155C, strain BEM2 (second series), hits give low values 0.984 | locus YER155C, strain BEM2, hits give low values 1 | locus YER167W, strain BCK2, hits give low values 1.01 | locus YFR010W, strain ubp6, hits give low values 0.986 | locus YGL078C, strain dbp3, hits give low values 0.987 | locus YGL086W, strain mad1, hits give low values 1 | locus YGL167C, strain pmr1, hits give low values 1 | locus YGL173C, strain kem1, hits give low values 0.994 | locus YGL227W, strain vid30, hits give low values 0.993 | locus YGL240W, strain doc1, hits give low values 1.01 | locus YGL248W, strain PDE1, hits give low values 1.01 | locus YGL253W, strain hxk2, hits give low values 0.993 | locus YGR078C, strain PAC10, hits give low values 1 | locus YGR135W, strain pre9, hits give low values 0.986 | locus YGR229C, strain SMI1, hits give low values 1.02 | locus YGR252W, strain gcn5, hits give low values 1.01 | locus YHR013C, strain ard1, hits give low values 0.985 | locus YHR027C, strain rpn1, hits give low values 0.987 | locus YHR030C, strain SLT2, hits give low values 1.01 and 1.02 | locus YHR079C, strain IRE1 (second series), hits give low values 1 | locus YHR079C, strain IRE1, hits give low values 1.03 | locus YHR094C, strain hxt1, hits give low values 0.998 | locus YHR129C, strain ARP1, hits give low values 1.01 | locus YHR142W, strain chs7, hits give low values 0.992 | locus YHR200W, strain rpn10, hits give low values 0.995 | locus YIL066C, strain RNR3, hits give low values 1.01 | locus YIL073C, strain SPO22, hits give low values 0.973 | locus YIL125W, strain kgd1, hits give low values 1 | locus YIR030C, strain dcg1, hits give low values 0.992 | locus YJL092W, strain hpr5, hits give low values 0.992 | locus YJL095W, strain BCK1 (second series), hits give low values 0.994 | locus YJL095W, strain BCK1, hits give low values 1 and 1.03 | locus YJL115W, strain asf1, hits give low values 0.982 | locus YJL129C, strain trk1, hits give low values 0.997 | locus YJL134W, strain LCB3, hits give low values 1.01 | locus YJL154C, strain vps35, hits give low values 0.99 | locus YJL164C, strain tpk1, hits give low values 0.989 | locus YJL166W, strain qcr8, hits give low values 0.991 | locus YJL168C, strain set2, hits give low values 1 | locus YJL187C, strain SWE1 (second series), hits give low values 1.01 | locus YJL187C, strain SWE1, hits give low values 1.01 | locus YJR043C, strain POL32, hits give low values 0.989 | locus YJR066W, strain TOR1, hits give low values 0.997

— PubChem BioAssay AID1159580 (chemical genetic matrix, 2015)
